Screens as filed in PubChem BioAssay.
PREPL inhibitor: inhibits the human prolyl oligopeptidase-like enzyme; Q4J6C6; recombinant PREPL, fluorescence polarization activity-based probe; inhibition, % at 5.96 µM; 320,000 tested, 0.68% active; AID 2751; in the data active = inhibition above about 43%;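 also: 0% = enzyme with DMSO and 100% = wells lacking enzyme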
MEKK2wt PB1 HTS: raises or lowers MEK5 binding to wildtype human MEKK2 PB1 domain | Q9Y2U5 | bead flow cytometry, Alexa488-MEK5 binding to MEKK2 WT; actives lie on both sides | binding response (% of control), % at 10 µM | 290,000 tested, 1.1% active | AID 1531; in the data active = binding response below about 67% or above about 130%
MEKK3 PB1 HTS: raises or lowers MEK5 binding to the human MEKK3 PB1 domain | Q99759 | binding response (% of control), % at 10 µM | 290,000 tested, 1.4% active | bead-based flow cytometry, Alexa488-MEK5 binding to MEKK3; actives lie on both sides; 0 = blocked by unlabeled MEK5, 100 = vehicle;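 active = binding response more than 3 SD above or below the average of its plate-row segment, actives on both sides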;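 also: Alexa488 bead fluorescence after subtracting the streptavidin-only scavenger bead signal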
Target sequence (Q99759 whole entry, looked up, the tested form may be a part): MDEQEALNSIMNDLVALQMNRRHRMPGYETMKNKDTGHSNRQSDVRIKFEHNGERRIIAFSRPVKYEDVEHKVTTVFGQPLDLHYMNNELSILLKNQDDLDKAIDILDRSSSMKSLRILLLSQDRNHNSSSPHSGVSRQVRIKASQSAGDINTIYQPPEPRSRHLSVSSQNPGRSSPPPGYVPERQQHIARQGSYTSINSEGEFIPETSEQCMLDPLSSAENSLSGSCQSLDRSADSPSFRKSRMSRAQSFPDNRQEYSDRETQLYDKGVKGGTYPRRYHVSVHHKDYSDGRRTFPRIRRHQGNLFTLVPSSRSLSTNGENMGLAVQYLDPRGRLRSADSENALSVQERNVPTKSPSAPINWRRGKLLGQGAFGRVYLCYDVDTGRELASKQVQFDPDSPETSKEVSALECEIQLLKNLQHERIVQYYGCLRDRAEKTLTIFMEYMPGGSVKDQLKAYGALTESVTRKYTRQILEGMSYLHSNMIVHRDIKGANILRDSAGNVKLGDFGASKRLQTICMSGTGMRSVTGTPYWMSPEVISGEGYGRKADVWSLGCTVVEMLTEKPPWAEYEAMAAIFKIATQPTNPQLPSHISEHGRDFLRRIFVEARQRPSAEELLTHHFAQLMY
ATG4B inh: ATG4B (human) cysteine protease inhibition | Q9Y4P1 | ATG4B cleavage of LC3-PLA2, NBD-HPC fluorescence, 1 h | inhibition, % at 8.33 µM | 340,000 tested, 0.51% active | AID 504462; in the data active = inhibition above about 40%
MEKK2 mut-MEK5: signal of MEK5 binding to mutant human MEKK2 PB1 domain; bead flow cytometry, Alexa488-MEK5 binding to MEKK2 mutant; percent response, % at 10 µM; 290,000 tested, 0.35% active; AID 1530; in the data active = percent response above about 24%, passing the limit was not always enough
UBC13 inh: inhibitors of human UBC13 polyubiquitin chain formation; TR-FRET; AID 485273; 330,000 tested, 0.47% active; inhibition, % at 20 µM; in the data active = inhibition above about 45%, passing the limit was not always enough
Starred values were filed as active, the others as inactive; i = inactive; / = not tested or not shown; ! = not active in a repeat; [ ] = dose if it differs, or a comment. Compounds with a hit are over-represented: about 3.1% of the library has one in this group of screens.

SMILES | PREPL inhibitor | MEKK2wt PB1 HTS | MEKK3 PB1 HTS | ATG4B inh | MEKK2 mut-MEK5 | UBC13 inh
COC(=O)C1=C[C@@H](C(=O)OC)[C@@H]2C3=C(C(=O)[C@]2(C)NC(=O)c2ccccc2)[C@H](C)n2c(=O)n(-c4ccccc4)c(=O)n2[C@@H]3C1 | -8 | 93 | 89 | -11 | -5 | 2
Nc1ccc(Br)cc1C(=O)O | -6 | 103 | 102 | 1 | 0 | -4
CCN(CC)c1ccc2c(Cl)c(Br)c(=O)oc2c1 | 8 | -27* | 90 | 0 | -2 | 9
COc1cccc(/C=C2\SC(=S)N(C(C(=O)O)c3ccccc3)C2=O)c1OC (stereo unspecified) | -7 | -4.0* | 98 | 8 | 1 | -10
CN(C)c1ccc(/C=C/c2cc[n+](C)cc2)cc1 | -78 | 28* | 97 | 4 | 16 | i
CN(CCCNC(=O)c1cc2c(Cl)nc3ccccc3c2s1)Cc1ccccc1 | -16 | 193* | 110 | -8 | 44 | 34
Cc1cccc(NC(=O)CSc2nsc(SCC(=O)Nc3cccc(C)c3)c2C#N)c1 | -11 | 29* | 105 | -15 | 39 | -9
CCC[C@@H](CN[C@@H](CNC)C(C)C)NCCCCc1ccccc1 | 25 | 119 | 104 | -4 | -3 | 6
CC1CCCN(CCCNC(=O)c2cc3c(Cl)nc4ccccc4c3s2)C1 (stereo unspecified) | -22 | 189* | 106 | -21 | 54* | 30
Nc1nnc(SCC(=O)Nc2cccc3ccccc23)s1 | -3 | 99 | 98 | -10 | -3 | -8
CCC(=O)N=c1ccn(C2=Nc3ccccc3NC2=C(C#N)C#N)cc1 | -4 | 97 | 96 | 2 | -9 | -72
CCCCn1nc(C(=O)N(CC(C)C)c2c(N)n(CCCC)c(=O)[nH]c2=O)c2ccccc2c1=O | / | / | / | -5 | / | 0
CO/N=C1\CCCc2c(C(=O)NN)sc(SC)c21 | -11 | 88 | 91 | 2 | -5 | 13
CC(Sc1ccc([N+](=O)[O-])cn1)C(=O)Nc1nccs1 (stereo unspecified) | 4 | 157* | 103 | 8 | 17 | -4
COc1ccc(-c2cc(-c3c(O)c(OC)c4occc4c3OC)[nH]n2)cc1OC | 51* | 110 | 103 | -25 | 3 | 10
C=CCNC(=O)C1(c2ccccc2)CC1(Cl)Cl (stereo unspecified) | 3 | 105 | 105 | 5 | -1 | 9
CC(CCC(C)C(C)(C)C)[C@@H]1CC[C@H]2C3C[C@H](OS(O)(=S)=S)[C@H]4C[C@H](OS(O)(=S)=S)[C@@H](OS(O)(=S)=S)C[C@]4(C)[C@H]3CC[C@]12C (stereo partly specified) (tested in a mixture with another compound) | 46*! | / | / | 84* | / | -25
Cc1ccc(/C=C2/SC(=S)N(C3CCCCC3)C2=O)o1 | 0 | 56*[inhibitor] | 86 | 5 | -22 | -22
CCCCCc1cc(=O)c2ccccc2o1 | -3 | / | / | 10 | / | 5
COc1cc2nc(CN3CCOCC3)n(CC(=O)NCC(F)(F)F)c(=O)c2cc1OC | 13 | 94 | 98 | 3 | -4 | 1
COc1ccc2c([N+](=O)[O-])c(Cl)[nH]c2c1 | 0 | -6.0* | 92 | 1 | 4 | -17
O=C(C(c1ccccc1)C(O)c1ccccc1)N1CCOCC1 (stereo unspecified) | / | / | / | -8 | / | /
COc1cc(Cl)ccc1S(=O)(=O)n1nc(C)cc1C | 17 | 95 | 95 | -4 | 0 | 4
COc1cc2nc(SCc3ccc(C(F)(F)F)cc3)n(Cc3cccs3)c(=N)c2cc1OC | 5 | 96 | 96 | -7 | -11 | 13
Oc1ccccc1C1OCC2(CO1)COC(c1ccccc1O)OC2 (stereo unspecified) | -5 | 105 | 107 | 4 | 4 | -2
SMILES | PREPL inhibitor | MEKK2wt PB1 HTS | MEKK3 PB1 HTS | ATG4B inh | MEKK2 mut-MEK5 | UBC13 inh
O=C(NCc1cc(C(F)(F)F)cc(C(F)(F)F)c1)C1CC(c2ccccc2C(F)(F)F)=NO1 (stereo unspecified) | 13 | / | / | 11 | / | 16
COC(=O)C1=NNC(C(=O)OC)C1c1ccccc1 (stereo unspecified) | / | / | / | -2 | / | /
Cc1nn(C)cc1-c1csc(N)n1 | 2 | 102 | 100 | -4 | 2 | 3
CCN(CC)CCN(C(=O)c1ccc([N+](=O)[O-])cc1)c1nc2c(OC)cccc2s1 | -8 | 112 | 105 | -3 | 0 | 0
CC1CC(C)CN(CCCNC(=O)c2ccc3c(c2)N(Cc2ccccc2)C(=O)c2ccccc2S3=O)C1 (stereo unspecified) | 10 | 145* | 105 | -2 | 10 | 4
COc1ccc(-c2c[n+]3c4n2CCCCC4=C(c2ccc(Br)cc2)C3)cc1 | 49* | / | / | 8 | / | /
O=C(Nc1nonc1-c1ccc(F)cc1)c1ccco1 | 2 | 104 | 99 | 6 | 2 | -2
COc1ccc(C(CNC(=O)c2oc3cc(C)c(Cl)cc3c2C)N2CCCCC2)cc1 (stereo unspecified) | 4 | 169* | 108 | -8 | 37* | 9
COc1cc(NS(=O)(=O)c2ccc(NC(=S)NC(C)=O)cc2)nc(OC)n1 | -3 | / | / | 1 | / | -7
COC(=O)CCC(C)C1CCC2C3CCC4CC(O)CCC4(C)C3=CC(=O)C12C (stereo unspecified) | / | / | / | -9 | / | /
CCn1c(C)c(C)c2cc(C(=O)NCCN3CCCCCC3)ccc21 | 29 | 145* | 105 | -1 | 19 | 16
Cc1nc(NC2=NCN(C3CCCCC3C)CN2)nc2ccccc12 (stereo unspecified) | / | 139* | 102 | / | 11 | /
CCCCN(CC)CCCNC(=O)c1cn(-c2ccc(OC)cc2)c(=O)c2ccccc12 | 4 | 109 | 102 | 0 | 8 | 9
O=C(OC[C@H]1O[C@@H](OC(=O)c2cc(O)c(O)c(OC(=O)c3cc(O)c(O)c(O)c3)c2)[C@H](OC(=O)c2cc(O)c(O)c(OC(=O)c3cc(O)c(O)c(O)c3)c2)[C@@H](OC(=O)c2cc(O)c(O)c(OC(=O)c3cc(O)c(O)c(O)c3)c2)[C@@H]1OC(=O)c1cc(O)c(O)c(OC(=O)c2cc(O)c(O)c(O)c2)c1)c1cc(O)c(O)c(OC(=O)c2cc(O)c(O)c(O)c2)c1 | 104* | / | / | / | / | /
COc1ccc(C(=O)c2sc(Nc3ccccc3)nc2C)cc1 | 13 | 135* | 111 | -1 | 16 | 2
CC(=O)N1CC(C)Sc2ccc(S(=O)(=O)NC(C)c3ccccc3)cc21 (stereo unspecified) | 1 | 64*[inhibitor] | 80*[inhibitor] | -4 | -21 | -8
CC(=O)CCCCn1cnc2c1c(=O)n(C)c(=O)n2C | -6 | -14*! | 90 | / | -7 | -1
Cc1cccc(NC(=O)CNC(=O)CN2C(=O)NC(C)(CCC(C)C)C2=O)c1C (stereo unspecified) | / | / | / | 1 | / | /
O=C(O/N=C/c1ccc2c(c1)OCO2)c1ccccc1Cl | 55* | 98 | 94 | / | -2 | 1
